Assay results reported in PubChem BioAssay (NCATS).
Records with an inconclusive call do not appear. Active and inactive are the calls of the source. Unless noted, calls come from the whole dose curve; as a rule, active = well fitted curve in the direction sought with a large enough effect; inconclusive = small, poorly fitted or top-dose-only effect, or another doubt; inactive = no such curve, though single readings can be large; an effect the other way counts as inactive or inconclusive.

Assays:
[1] = S16 Schwann cell viability assay (CellTiter-Glo assay) (AID 624031); details: S16 rat Schwann cells viability, 24 h; series mostly up to 57.5 µM;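 note: cellular ATP luminescence as a viability measure; nearly all actives have a fitted effect of over 70% in size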
Procedure, shortened: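 Native S16 Schwann cells (rat), serum-containing medium, overnight attachment then 24 h drug exposure at 37 °C/5% CO2. CellTiter-Glo ATP signal; normalized to cell-free and vehicle wells.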

[2] = S16 Schwann cell PMP22 intronic element firefly luciferase assay (AID 624032); details: S16 rat Schwann cells, PMP22 element FLuc, 24 h; series mostly up to 57.5 µM; note: nearly all actives have a fitted effect of over 30% in size
Procedure, shortened: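 Rat S16 Schwann cells stably carrying a PMP22 intronic element-driven Fluc reporter were seeded overnight, then exposed to compounds for 24 h at 37 °C. Luminescence was normalized to PTC124 (positive control) and DMSO (0% activity).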

[3] = S16 Schwann cell PMP22 intronic element beta-lactamase assay (AID 624044; calls by dose curve; note: nearly all actives have a fitted effect of over 15% in size); details: S16 rat Schwann cells, PMP22 element beta-lactamase FRET, 24 h; series mostly up to 38.3 µM
Procedure, shortened: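 Beta-lactamase reporter under a PMP22 intronic regulatory element in stable S16 rat Schwann cells; 24 h compound exposure. 460 nm blue signal normalized between DMSO (0%) and potassium clavulanate, with 535 nm FRET tracking viability; curves classed by r2 and response.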

C2A = test: qHTS profiling for inhibitors of Plasmodium falciparum proliferation (AID 504749); note: nearly all actives have a fitted effect of over 60% in size; details: P. falciparum in erythrocytes, SYBR Green DNA, 72 h; series mostly up to 28.7 µM
Procedure, shortened: (§1)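 Fluorescence of SYBR Green-bound parasite DNA, read at 485/535 nm, served as the growth measure. Infected erythrocytes were cultured with compound 72 h; artemisinin (0.29 uM) and DMSO wells defined the normalization range.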

CP217 = test: as above; details: P. falciparum in erythrocytes, SYBR Green DNA, 72 h; series mostly up to 28.7 µM
Procedure, shortened: as §1

CP250 = test: as above; details: P. falciparum in erythrocytes, SYBR Green DNA, 72 h; series mostly up to 28.7 µM
Procedure, shortened: as §1

CP252 = test: as above; details: P. falciparum in erythrocytes, SYBR Green DNA, 72 h; series mostly up to 28.7 µM
Procedure, shortened: as §1

CP256 = test: as above; details: P. falciparum in erythrocytes, SYBR Green DNA, 72 h; series mostly up to 28.7 µM
Procedure, shortened: as §1

CP260 = test: as above; details: P. falciparum in erythrocytes, SYBR Green DNA, 72 h; series mostly up to 28.7 µM
Procedure, shortened: as §1

ICS = test: as above; details: P. falciparum in erythrocytes, SYBR Green DNA, 72 h; series mostly up to 28.7 µM
Procedure, shortened: as §1

JCK = test: as above; details: P. falciparum in erythrocytes, SYBR Green DNA, 72 h; series mostly up to 28.7 µM
Procedure, shortened: as §1

N140 = test: as above; details: P. falciparum in erythrocytes, SYBR Green DNA, 72 h; series mostly up to 28.7 µM
Procedure, shortened: as §1

P93_24 = test: as above; details: P. falciparum in erythrocytes, SYBR Green DNA, 72 h; series mostly up to 28.7 µM
Procedure, shortened: as §1

SC27B = test: as above; details: P. falciparum in erythrocytes, SYBR Green DNA, 72 h; series mostly up to 28.7 µM
Procedure, shortened: as §1

[4] = Cell Viability - HepG2 (AID 433; calls by dose curve;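 note: potency is the fitted concentration of half-maximal effect; cells exposed to compound for 40 hours; potency for ATP loss meaning cytotoxicity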); details: qHTS
Procedure, shortened: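 Cytotoxicity read as ATP loss (CellTiter-Glo luminescence) after 40 hr compound exposure of HepG2, 1500 cells/well, 37 °C. AC50 by Hill equation; 0% set by DMSO, 100% inhibition by 100 uM tamoxifen.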

Measured: Potency

CC(=O)OC1CC2CCC1(C)C2(C)C (stereo not given)
inactive: [1] | [2] | [3] | C2A | CP217 | CP250 | CP252 | CP256 | CP260 | ICS | JCK | N140 | P93_24 | SC27B

CCCCCCCCCCCCCC(=O)O
inactive: [4] > 92 µM
